# Measurements published in article PMC7862700, “An all-to-all approach to the identification of sequence-specific readers for epigenetic DNA modifications on cytosine”.
# Assays:
# Experiment in all cases: DAPPL (digital affinity profiling via proximity ligation, sequencing); 10 mM Tris-HCl pH 7.5, 50 mM NaCl, 1 mM DTT, 4% glycerol, room temperature, 30 min; GST-TFs on glutathione beads, 16-mer random dsDNA library, 0.1% formaldehyde crosslink after washing; high values mean tight binding
# Conditions in all cases: protein: recombinant; tags: N-terminal GST; dsDNA, one strand shown
# FLI1 = biological target: T1, FLI1 (Homo sapiens, UniProt Q01543 1-452)
# T1 sequence: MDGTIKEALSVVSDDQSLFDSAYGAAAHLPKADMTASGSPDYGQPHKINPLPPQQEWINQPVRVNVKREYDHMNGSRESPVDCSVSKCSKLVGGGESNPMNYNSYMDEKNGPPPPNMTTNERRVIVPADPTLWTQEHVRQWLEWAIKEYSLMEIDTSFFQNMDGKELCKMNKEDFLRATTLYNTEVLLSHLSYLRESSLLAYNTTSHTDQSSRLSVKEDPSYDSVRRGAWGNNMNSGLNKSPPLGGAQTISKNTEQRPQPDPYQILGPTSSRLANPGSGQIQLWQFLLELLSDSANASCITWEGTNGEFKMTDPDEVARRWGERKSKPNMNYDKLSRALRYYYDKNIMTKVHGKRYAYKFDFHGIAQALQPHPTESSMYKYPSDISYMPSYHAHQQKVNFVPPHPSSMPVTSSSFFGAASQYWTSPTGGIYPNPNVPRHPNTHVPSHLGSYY
# In short: (§1)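 GST fusions of human transcription factors were expressed in yeast and captured with glutathione beads. Once given DNA barcodes and pooled alongside a tag-only sample, they were incubated for 30 min at room temperature with 200 nmole of a random double-stranded 16-mer DNA library in Tris/NaCl/DTT/glycerol buffer, then washed, crosslinked (0.1% formaldehyde), proximity-ligated, PCR-amplified and sequenced on an Illumina NextSeq500. The binding signal of each hexamer is its read frequency for a factor divided by its frequency for the tag-only sample.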
# ELK1 = biological target: T2, ELK1 (Homo sapiens, UniProt P19419 1-428)
# T2 sequence: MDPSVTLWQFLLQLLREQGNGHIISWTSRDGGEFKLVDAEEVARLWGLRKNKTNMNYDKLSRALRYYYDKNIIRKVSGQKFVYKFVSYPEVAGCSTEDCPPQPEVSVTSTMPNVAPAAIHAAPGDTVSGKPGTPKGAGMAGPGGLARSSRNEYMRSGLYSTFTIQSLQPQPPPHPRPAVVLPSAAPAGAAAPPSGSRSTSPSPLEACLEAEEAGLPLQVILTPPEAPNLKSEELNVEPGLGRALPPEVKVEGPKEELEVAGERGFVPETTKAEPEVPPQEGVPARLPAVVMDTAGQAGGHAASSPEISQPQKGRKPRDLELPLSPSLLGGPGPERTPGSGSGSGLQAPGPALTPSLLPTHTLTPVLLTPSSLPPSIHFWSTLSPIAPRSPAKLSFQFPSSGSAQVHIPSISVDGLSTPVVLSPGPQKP
# In short: as §1
# GABPA = biological target: T3, GABPA (Homo sapiens, UniProt Q06546 1-454)
# T3 sequence: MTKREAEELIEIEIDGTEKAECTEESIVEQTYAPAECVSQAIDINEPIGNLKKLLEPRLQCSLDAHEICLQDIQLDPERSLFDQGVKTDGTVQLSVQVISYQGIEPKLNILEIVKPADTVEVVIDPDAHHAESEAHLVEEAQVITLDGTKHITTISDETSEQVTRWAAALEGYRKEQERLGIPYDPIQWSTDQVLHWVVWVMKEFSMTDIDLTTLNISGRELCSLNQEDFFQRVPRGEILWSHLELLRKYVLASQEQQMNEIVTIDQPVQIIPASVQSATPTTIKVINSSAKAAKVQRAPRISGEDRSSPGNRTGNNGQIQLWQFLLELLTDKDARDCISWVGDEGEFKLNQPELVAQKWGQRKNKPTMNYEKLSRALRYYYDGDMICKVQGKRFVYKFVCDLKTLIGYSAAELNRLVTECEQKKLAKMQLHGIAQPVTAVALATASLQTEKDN
# In short: as §1
# ERG = biological target: T4, ERG (Homo sapiens, UniProt P11308 1-479)
# T4 sequence: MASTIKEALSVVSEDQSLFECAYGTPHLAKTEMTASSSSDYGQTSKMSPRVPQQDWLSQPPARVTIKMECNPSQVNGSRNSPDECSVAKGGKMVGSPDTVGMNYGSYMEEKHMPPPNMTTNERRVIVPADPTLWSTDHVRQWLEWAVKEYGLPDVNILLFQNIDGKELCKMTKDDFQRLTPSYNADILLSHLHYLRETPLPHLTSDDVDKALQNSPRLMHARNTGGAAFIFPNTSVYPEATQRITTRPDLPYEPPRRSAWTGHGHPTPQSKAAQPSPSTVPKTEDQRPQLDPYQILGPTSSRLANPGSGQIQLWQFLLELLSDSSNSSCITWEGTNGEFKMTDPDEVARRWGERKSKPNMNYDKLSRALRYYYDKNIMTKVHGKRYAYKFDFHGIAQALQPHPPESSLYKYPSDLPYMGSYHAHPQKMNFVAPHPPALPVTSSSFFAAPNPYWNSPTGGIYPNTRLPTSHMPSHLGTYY
# In short: as §1
# ELF1 = ELF1 (Homo sapiens, UniProt P32519 1-619)
# In short: as §1
# EHF = biological target: T5, EHF (Homo sapiens, UniProt Q9NZC4 1-300)
# T5 sequence: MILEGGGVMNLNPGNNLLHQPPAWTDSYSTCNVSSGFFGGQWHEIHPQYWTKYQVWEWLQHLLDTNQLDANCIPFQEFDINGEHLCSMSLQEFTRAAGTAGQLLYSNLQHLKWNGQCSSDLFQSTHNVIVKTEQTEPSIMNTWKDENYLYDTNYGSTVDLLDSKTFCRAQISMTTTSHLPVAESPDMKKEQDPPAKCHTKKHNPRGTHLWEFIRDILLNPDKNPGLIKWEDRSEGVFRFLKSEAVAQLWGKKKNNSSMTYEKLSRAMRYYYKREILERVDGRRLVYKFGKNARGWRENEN
# In short: as §1
# SPI1 = SPI1 (Homo sapiens, UniProt P17947 1-270)
# In short: as §1
# SPIB = SPIB (Homo sapiens, UniProt Q01892 1-262)
# In short: as §1
# ELK3 = biological target: T6, ELK3 (Homo sapiens, UniProt P41970 1-407)
# T6 sequence: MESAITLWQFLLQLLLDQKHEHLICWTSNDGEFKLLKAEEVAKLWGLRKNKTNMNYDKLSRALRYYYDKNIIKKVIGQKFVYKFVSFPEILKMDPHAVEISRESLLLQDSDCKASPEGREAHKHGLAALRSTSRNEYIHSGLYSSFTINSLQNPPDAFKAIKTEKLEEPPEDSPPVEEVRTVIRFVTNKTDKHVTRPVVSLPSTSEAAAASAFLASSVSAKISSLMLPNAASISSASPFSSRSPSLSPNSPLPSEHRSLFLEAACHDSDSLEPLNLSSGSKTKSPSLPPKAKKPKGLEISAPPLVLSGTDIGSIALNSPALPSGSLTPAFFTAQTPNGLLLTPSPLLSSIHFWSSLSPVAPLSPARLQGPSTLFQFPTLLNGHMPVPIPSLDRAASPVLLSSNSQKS
# In short: as §1
# Sequence of ELF1 (P32519 whole entry): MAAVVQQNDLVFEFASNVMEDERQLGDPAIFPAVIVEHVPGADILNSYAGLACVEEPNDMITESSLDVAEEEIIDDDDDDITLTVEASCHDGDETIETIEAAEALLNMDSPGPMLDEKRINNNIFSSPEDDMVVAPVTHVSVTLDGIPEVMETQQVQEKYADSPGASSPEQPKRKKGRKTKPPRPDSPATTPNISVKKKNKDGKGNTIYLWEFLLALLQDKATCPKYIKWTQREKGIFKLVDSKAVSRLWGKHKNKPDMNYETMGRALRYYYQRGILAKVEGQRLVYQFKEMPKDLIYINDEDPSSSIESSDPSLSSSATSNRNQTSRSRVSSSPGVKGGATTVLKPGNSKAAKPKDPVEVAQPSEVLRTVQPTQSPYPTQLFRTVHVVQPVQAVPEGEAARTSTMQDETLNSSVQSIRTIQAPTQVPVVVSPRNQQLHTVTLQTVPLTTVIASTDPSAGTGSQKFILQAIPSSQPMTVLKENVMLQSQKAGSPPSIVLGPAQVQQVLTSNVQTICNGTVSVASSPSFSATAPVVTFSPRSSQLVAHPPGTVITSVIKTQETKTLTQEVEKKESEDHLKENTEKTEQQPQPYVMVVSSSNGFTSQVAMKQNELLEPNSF
# Sequence of SPIB (Q01892 whole entry): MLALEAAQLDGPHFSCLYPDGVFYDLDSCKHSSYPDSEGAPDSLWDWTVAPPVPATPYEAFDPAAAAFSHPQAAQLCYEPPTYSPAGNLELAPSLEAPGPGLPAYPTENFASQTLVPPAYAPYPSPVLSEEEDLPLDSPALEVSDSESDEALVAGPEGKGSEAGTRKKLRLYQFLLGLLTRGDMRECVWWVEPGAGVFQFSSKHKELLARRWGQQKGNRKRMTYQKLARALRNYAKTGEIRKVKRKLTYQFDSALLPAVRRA
sequence,measurement,setting,value
CGAAGC,binding signal,FLI1,"1.39 fold enrichment (6-mer frequency, TF over GST control)"
same,binding signal,ELK1,"1.36 fold enrichment (6-mer frequency, TF over GST control)"
same,binding signal,GABPA,"1.36 fold enrichment (6-mer frequency, TF over GST control)"
same,binding signal,ERG,"1.23 fold enrichment (6-mer frequency, TF over GST control)"
same,binding signal,ELF1,"1.34 fold enrichment (6-mer frequency, TF over GST control)"
same,binding signal,EHF,"1.26 fold enrichment (6-mer frequency, TF over GST control)"
same,binding signal,SPI1,"1.2 fold enrichment (6-mer frequency, TF over GST control)"
same,binding signal,SPIB,"1.22 fold enrichment (6-mer frequency, TF over GST control)"
same,binding signal,ELK3,"1.49 fold enrichment (6-mer frequency, TF over GST control)"
